PI4K2A inh: inhibitors of human PI4K2A; Q9BTU6; purified PI4K2A, ADP-Glo luminescence, 1 h; hits give low values; activity change, negative = inhibition, % at 76.9 µM; 420,000 compounds, 0.13% hits; AID 1346378; in the data active = activity change below about -50%; inconclusive = mostly about -30% to -49%;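 note: -100% = wells without enzyme as full effect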
Target sequence (Q9BTU6 whole entry, looked up): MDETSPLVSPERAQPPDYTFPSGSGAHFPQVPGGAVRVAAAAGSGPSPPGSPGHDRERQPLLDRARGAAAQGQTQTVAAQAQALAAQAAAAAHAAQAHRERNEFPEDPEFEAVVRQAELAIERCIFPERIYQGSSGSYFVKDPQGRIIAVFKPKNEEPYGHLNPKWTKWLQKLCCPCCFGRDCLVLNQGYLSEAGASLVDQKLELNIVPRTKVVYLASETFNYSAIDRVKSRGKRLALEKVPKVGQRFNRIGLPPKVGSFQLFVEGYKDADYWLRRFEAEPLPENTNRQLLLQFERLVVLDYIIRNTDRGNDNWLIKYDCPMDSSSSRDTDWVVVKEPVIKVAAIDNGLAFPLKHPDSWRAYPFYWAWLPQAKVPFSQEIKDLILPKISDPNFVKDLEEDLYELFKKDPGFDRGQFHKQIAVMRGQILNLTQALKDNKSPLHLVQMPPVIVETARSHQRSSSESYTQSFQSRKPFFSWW
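ADP-Glo luminescence measured ADP generated by PI4K2A enzyme (4 ug/mL before mixing) with 1.2 mM PI substrate (pre-mix) and 300 microM ATP (pre-mix). Tris pH7.5 buffer with MgCl2, Triton X-100; 1 h reaction at ambient temperature.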
A549 tox: kills or reduces viability of A549 cells in Nrf2 counter-screen | A549 ARE-Fluc cells, CellTiter-Fluor viability, 18-24 h | Potency, µM (top dose mostly 46 µM), for inactives: at the highest dose activity change, negative = cytotoxicity, usual class: inhibitors | 390,000 compounds, 0.16% hits | AID 504648; note: potency is the fitted concentration of half-maximal effect
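Cytotoxicity counterscreen: CellTiter-Fluor fluorescence was measured in A549 ARE_Fluc cells after 18-24 h of compound exposure in a concentration series. The subsequent BugLite luminescent read reports ARE-luciferase activity.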
KB-3-1 tox: kills parental KB-3-1 adenocarcinoma cells | KB-3-1 viability, CellTiter-Glo ATP luminescence, 72 h | Potency, µM (titrated, usually from 46.1 µM), most hits filed as cytotoxic | 400,000 compounds, 1.4% hits; note: potency is the fitted concentration of half-maximal effect; nearly all actives have a fitted effect of over 60% in size
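Cytotoxicity measured as CellTiter-Glo luminescence after 72 h at 37 C. Compound titrations were pinned onto drug-naive KB-3-1 parental adenocarcinoma cells grown in DMEM with 10% FBS, and normalized data fitted to concentration-response curves.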
Giardia kill: Giardia lamblia killing | Giardia lamblia trophozoite viability | activity change, % at 7.66 µM, hits read low | 340,000 compounds, 0.15% hits | AID 540267; in the data active = activity change below about -80%; inconclusive = between about -30% and that limit;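 note: parasites exposed to compound for two days anaerobically before the ATP read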
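Trophozoites 100 cells/well + cpd; 48 hrs, 37 deg C, anaerobic. ATPLite 1-Step added, 15-30 min RT, luminescence read (ATP-based viability).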
Nrf2 block: inhibitors of Nrf2 signaling; A549 ARE-Fluc reporter, luciferase luminescence, 18-24 h; Potency, µM (series often up to 46 µM), for inactives: at the top dose activity change, negative = inhibition, most hits filed as inhibitors; 360,000 compounds, 2.1% hits; note: potency is the fitted concentration of half-maximal effect; nearly all actives have a fitted effect of over 60% in size
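Reporter: ARE-Fluc in A549. Exposure: 18-24 h, 37 °C, 5% CO2, 5% FBS OPTI-MEM. Readouts: fluorescent cytotoxicity (CellTiter-Fluor), then luminescent Nrf2 signal after BugLite.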
KB-V1 MDR tox: kills drug-selected multidrug resistant KB-V1 cells; Potency, µM (top dose mostly 46.1 µM), most hits filed as cytotoxic; 400,000 compounds, 3.4% hits; AID 1347076; KB-V1 MDR cells viability, CellTiter-Glo, 72 h; note: potency is the fitted concentration of half-maximal effect; nearly all actives have a fitted effect of over 60% in size
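Luminescent ATP read-out (CellTiter-Glo, 10 min) measures survival of drug-selected KB-V1 MDR cells after 72 h, 37 degrees C compound exposure. Medium: phenol-red-free DMEM, 10% FBS. Values from fitted concentration-response curves.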
The depositor's hits bear a star; i = inactive; ? = inconclusive; . = not tested or not shown. The list is not random: actives were taken first. Their share in the collection is about 5.7%. Unless noted, calls come from the whole dose curve; as a rule, active = well fitted curve in the direction sought with a large enough effect; inconclusive = small, poorly fitted or top-dose-only effect, or another doubt; inactive = no such curve, though single readings can be large; an effect the other way counts as inactive or inconclusive. Unless noted, % is set by controls: 0 for no effect and ±100 for the full control effect.

SMILES | PI4K2A inh | A549 tox | KB-3-1 tox | Giardia kill | Nrf2 block | KB-V1 MDR tox
O=C(NCc1ccccc1)Nc1cccn(Cc2ccccc2F)c1=O | 7 | -6% | i | -5 | ? | 10µM*
COC(=O)[C@]12C[C@H](CC(=O)N3CCOCC3)C(=O)N(CCc3ccc(OC)c(OC)c3)C1=C[C@H](C1CCCC1)O[C@@H]2C | 1 | . | . | . | . | .
CCc1noc(C)c1C(=O)Oc1ccc(N(C)S(=O)(=O)c2ccccc2)cc1 | -1 | -9% | i | 2 | 16µM* | ?
CCOC(=O)C1CCN(C(=O)CN(C)S(=O)(=O)c2cc(C)ccc2OC)CC1 | 4 | -20% | i | ? | -4% | 23µM*
CCOC(=O)C1=C(COc2ccc(C)cc2)NC(=O)NC1c1cc(C)ccc1C (centres undefined) | 1 | -20% | i | 7 | -30% | ?
c1ccc2c(CSc3nnc(-c4ccncc4)o3)cccc2c1 | 0 | 23% | i | -6 | ? | 15µM*
COc1cccc(CNc2nc3cc(-c4ccsc4)sc3c(=O)n2C)c1OC | 0 | . | 9.2µM* | . | . | 2.6µM*
CCCC1CCC2(CCCN2CCOC(=O)Nc2ccccc2C)CC1 (centres undefined) | 0 | . | . | . | . | .
CCCCNC(=O)Cn1c(SCc2ccccc2C)nc2ccncc21 | . | -1% | i | -8 | 16% | i
COc1ccc(CC(=O)OCn2nnc3ccccc3c2=O)cc1 | -57* | 9% | i | 2 | . | i
CC(C)c1ccc(NC2CCCN(C(=O)c3n[nH]c4c3CCC4)C2)cc1 (centres undefined) | 10 | -9% | ? | -2 | 10µM* | i
Cc1[nH][nH]c(=O)c1C(c1c(C)[nH][nH]c1=O)c1cn(Cc2ccc(Cl)c(Cl)c2)c2ccccc12 | -30 | -2% | 23µM* | 11 | -12% | 13µM*
O=C(Nc1ccccn1)c1ccc2c(c1)S(=O)(=O)c1ccccc1C2=O | 0 | 5% | i | -5 | 12% | i
CS(=O)(=O)c1ccc(CNC(=O)C2(C(F)(F)F)CC(CCCO)CCCO2)cc1 (centres undefined) | 4 | -1% | 5.8µM* | 6 | ? | ?
COc1cccc(CNS(=O)(=O)c2ccc(N3CCCCS3(=O)=O)cc2)c1 | 1 | 1% | ? | . | . | ?
CCCCCCCCN1C(=O)[C@@H](CC(=O)N2CCOCC2)C[C@@]2(C(=O)OC)C1=C[C@H](C(C)C)O[C@@H]2C1CC1 | 0 | . | . | . | . | .
S=C(NCCN1CCOCC1)N1CCN(c2cccc(Cl)c2)CC1 | -4 | -12% | ? | -1 | ? | 4.6µM*
COc1ccc2cc3c(N)nn(C(=O)c4ccc(OC)c(OC)c4)c3nc2c1 | 3 | 3% | i | . | ? | i
S=C(NCc1cccc(Cl)c1)OC1CCC12CCC(c1ccccc1)CC2 (centres undefined) | 0 | . | . | . | . | .
CC(C)CCNC(=O)c1ccccc1SCC(=O)NC1CCCCCCC1 | 4 | -4% | i | -5 | 0% | 5.8µM*
CCC(=O)NC(c1cccc(C)c1)c1cc(Cl)c2cccnc2c1O (centres undefined) | . | -10% | . | . | 6% | .
NNc1ncnc2scc(-c3ccc(Cl)cc3)c12 | -2 | 1% | 16µM* | -8 | -17% | ?
CCc1nn2c(=O)cc(COC(=O)c3ccccc3NC(=O)c3ccc(C(C)(C)C)cc3)nc2s1 | -5 | 0% | . | . | . | .
CCCC(C)Sc1nc2c([nH]1)c(=S)n(C)c(=O)n2C (centres undefined) | 1 | -3% | ? | -22 | ? | 8.2µM*
COc1cccc(/C=C2/SC(=S)N(CC(=O)Nc3nccs3)C2=O)c1 | . | 1% | i | -20 | ? | ?
SMILES | PI4K2A inh | A549 tox | KB-3-1 tox | Giardia kill | Nrf2 block | KB-V1 MDR tox
Cc1sc(N/N=C/c2cccnc2)nc1-c1ccccc1 | -8 | -20% | ? | -6 | ? | 12µM*
C[n+]1c(-c2ccccc2)cc2c(=Cc3ccccc3)c3ccccc3n21 | ? | ? | ? | 0 | 21µM* | ?
CC(C)CCNC(=O)C1CCN(c2cncnc2)CC1 | -5 | . | . | . | . | .
O=C(CNCc1ccccc1Cl)Nc1cc(S(=O)(=O)N2CCOCC2)ccc1Cl | 7 | -13% | i | ? | 16µM* | i
Cc1onc(-c2ccccc2)c1C(=O)N/N=C/c1c[nH]c2ccccc12 | -10 | ? | i | 23 | 15µM* | ?
COc1ccccc1N1CCN(C(=O)C2c3ccccc3Oc3ccccc32)CC1 | -1 | ? | 1.8µM* | -2 | 11% | 2.6µM*
O=C(Nc1ccc2c(c1)N(C1CCCC1)C(=O)c1ccccc1S2)c1cccc(F)c1 | 5 | -18% | ? | . | . | ?
Cc1ccc(NS(=O)(=O)c2cc3c(cc2-c2ccco2)NC(=O)CO3)cc1C | . | 0% | . | . | 0% | .
Cc1c(C(=O)OC2CCCC2)[nH]c2c1C(=O)CC(c1ccco1)C2 (centres undefined) | 0 | -1% | 0.52µM* | -16 | ? | 0.58µM*
O=C(NC1CC1)c1cccc(Nc2ccc(-c3ccc4c(c3)OCCO4)nn2)c1 | -13 | -17% | ? | -15 | -15% | 16µM*
CCCCCCCCN1CN2Cc3ccccc3C2CS1(=O)=O (centres undefined) | 5 | . | . | . | . | .
CCc1nc2oc3ccccc3c(=O)c2c(=O)n1-c1ccccc1 | 5 | 11% | i | 12 | ? | 15µM*
O=C(Nc1ccc(N2CCN(C(=O)c3ccco3)CC2)c(Cl)c1)c1cccs1 | -1 | -9% | ? | -6 | . | 23µM*
CC(c1ccccc1)N(CCC(c1ccccc1)C1CCOC(C)(C)C1)C(=O)c1ccco1 (centres undefined) | 5 | 1% | i | -7 | -16% | 9.2µM*
Clc1ccccc1-c1nn2c(-c3ccccn3)nnc2s1 | 3 | 2% | i | -9 | 0% | i
O=C(CCc1nc(-c2ccccc2F)no1)NCCc1ccc(F)cc1 | -3 | . | . | . | . | .
CCOC(=O)N1CCN(Cc2nc3cc(NC(=O)C(C)C)ccc3n2C(C)C)CC1 | -5 | -22% | 0.65µM* | . | 17% | i
CC(=O)C1=C(c2ccc(Br)cc2)C(=O)c2ccccc2C1=O | 2 | -4% | ? | 14 | ? | 7.3µM*
COc1ccc(C(=O)CC(=O)C(=O)Nc2ccccc2)cc1 | -6 | -4% | i | 18 | 4% | i
O=C(Nc1ccccc1)C1CCN(c2ncc(-c3ccc4c(c3)OCCCO4)s2)CC1 | . | . | i | . | . | i
COc1ccc(-c2csc(NC(=S)NC(=O)/C=C/c3ccco3)n2)cc1Br | -3 | -27% | 5.2µM* | ? | ? | 4.1µM*
O=C(Cc1cccs1)NCCS(=O)(=O)N1CCN(c2ccccc2F)CC1 | -4 | -13% | 12µM* | -4 | 5% | ?
